FGF22 binding: binders of recombinant human FGF22 by thermal shift; SYPRO orange fluorescence; percent of sucrose octasulfate shift, DMSO zero; 340,000 tested, 1.5% active; activity (Tm shift, normalised), % at 9.99 µM;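 active means mean Tm shift, scaled 0 neutral to 100 positive control, at about 1.3% or above, every replicate too, limit read from the data; inconclusive means no clear call, values can overlap the other calls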
MLL AF4-AF9 inh: inhibitors of human MLL-AF4/AF9 interaction | AlphaScreen, biotin-AF4 peptide binding to FLAG-AF9 | inhibition, % at 10 µM | 350,000 tested, 0.47% active | AID 651704;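 active means every replicate reaching a set inhibition limit, whatever the replicate mean, cut at about 25% in these data; inconclusive means mean inhibition reaches that limit but some replicates miss it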;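 further: 0% = plate neutral control median and 100% = total signal loss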
Target sequence (P42568 whole entry, looked up): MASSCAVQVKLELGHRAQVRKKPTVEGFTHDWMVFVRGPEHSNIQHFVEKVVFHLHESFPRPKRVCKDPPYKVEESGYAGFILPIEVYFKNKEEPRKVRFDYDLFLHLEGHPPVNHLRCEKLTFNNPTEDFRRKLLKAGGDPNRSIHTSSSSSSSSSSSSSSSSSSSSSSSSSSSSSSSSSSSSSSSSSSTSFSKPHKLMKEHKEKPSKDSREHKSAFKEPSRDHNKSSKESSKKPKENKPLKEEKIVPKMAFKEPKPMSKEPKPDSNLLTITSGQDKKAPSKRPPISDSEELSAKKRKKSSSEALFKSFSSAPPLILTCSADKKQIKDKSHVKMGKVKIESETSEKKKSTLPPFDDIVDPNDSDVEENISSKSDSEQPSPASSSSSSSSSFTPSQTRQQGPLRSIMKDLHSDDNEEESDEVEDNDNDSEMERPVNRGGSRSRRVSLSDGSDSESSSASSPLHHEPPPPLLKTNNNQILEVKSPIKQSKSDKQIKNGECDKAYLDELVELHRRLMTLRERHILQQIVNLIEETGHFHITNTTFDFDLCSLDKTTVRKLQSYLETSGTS
esBAF inh: SWI/SNF esBAF complex inhibition | mouse ES cells, Bmi1-luciferase knock-in reporter, 24 h; 100% = twice the neutral-well signal | reporter increase, % at 12.5 µM | 350,000 tested, 2% active; in the data active means activation above about 40%; inconclusive means no clear call, values can overlap the other calls;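 further: 0% = median of the plate's neutral control wells and 100% = double that signal; a rise in the Bmi1 reporter signal indicates esBAF inhibition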
Wnt bcat act: activators of Wnt/beta-catenin signaling. 300,000 tested, 1.2% active. activation, % at 9.35 µM. Wnt/beta-catenin reporter cell assay, activator, plate reader. AID 743398; in the data active means activation above about 30%, passing the limit was not always enough; inconclusive means no clear call, values can overlap the other calls;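 further: 0% = neutral control wells and 100% = positive control wells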
MITF TRPM1 HTS: increases MITF-driven TRPM1 promoter luciferase signal. SK-MEL-5 TRPM1-promoter luciferase, 24 h; % of positive control, neutral wells = 0. activation, % at 12.5 µM. 300,000 tested, 0.75% active;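 active means mean activation of at least 80% with every replicate also reaching 80%; inconclusive means mean reaches 80% but some replicate falls short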;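 further: 0% = neutral control wells and 100% = parthenolide positive control wells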
SMARCA2 activ: activators of SMARCA2 function; MG213 cells, MMTV-luciferase reporter, dexamethasone, overnight; activation, % at 9.1 µM; 370,000 tested, 1% active; in the data active means activation above about 7.8%;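 further: 0% = vehicle wells and 100% = reference activator wells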
* = called active by the depositor; u = inconclusive; x = not tested or not shown. Rows were chosen to be rich in hits. Some 4.3% of all compounds tested hit in one or more screens of this group.

SMILES | FGF22 binding | MLL AF4-AF9 inh | esBAF inh | Wnt bcat act | MITF TRPM1 HTS | SMARCA2 activ
O=C(c1cccc(F)c1)N1CC2(C1)[C@@H](c1ccccc1)[C@@H](CO)N2C(=O)C1CCCC1 | x | -3 | x | x | x | x
Cc1sc(NC(=O)C2CCCCC2C(=O)O)c(C(N)=O)c1-c1ccc(C(C)C)cc1 (stereo not drawn) | x | x | 62* | x | 31 | 1
COc1cc(C(=O)O/N=C(\N)c2cccc([N+](=O)[O-])c2)cc(OC)c1OC | 0 | -2 | -2 | -1 | 12 | -4
CCOC(=O)c1ccc(NC(=O)C2C3CCC(C3)C2C(=O)O)cc1 (stereo not drawn) | x | x | 15 | 0 | 30 | 5
O=C(NC[C@@H]1[C@H](c2ccccc2)[C@H](CO)N1CC1CCCC1)C1CC1 | x | -1 | x | x | x | x
CCOC(=O)c1[nH]c(C)c(C(=O)c2ccc(C)cc2)c1C | x | x | 30 | x | 7 | 4
CO[C@@H]1CN(C)C(=O)c2ccc(NC(=O)C3CC3)cc2OC[C@@H](C)N(Cc2ccccc2)C[C@@H]1C | -1 | -1 | 5 | x | x | x
OC(c1ccc(-c2ccccc2)cc1)c1ncc(-c2ccccc2F)[nH]1 (stereo not drawn) | 0 | 2 | -7 | -1 | x | -2
O=C(NC1CCC1)[C@H]1[C@H](CO)[C@H]2Cn3c(cccc3=O)[C@H]2N1CC1CCOCC1 | x | -3 | -3 | x | x | x
COc1ccc(C#Cc2ccc([C@@H]3[C@H](CO)N4CCCCN(Cc5ccccc5F)C[C@@H]34)cc2)cc1 | 0 | 31* | 3 | x | x | x
COC(=O)c1sc2nc(CSc3nc4ccc(C)cc4[nH]3)[nH]c(=O)c2c1C | x | x | -4 | -3 | 1 | -2
CCNC(=O)[C@H]1[C@H](CO)[C@H]2Cn3c(ccc(-c4ccccc4F)c3=O)[C@@H]1N2CC1CC1 | 0 | -1 | 1 | x | x | x
O=C(Nc1ccc2c(c1)OCO2)N1CCOCC1 | x | x | 31 | x | x | 0
COc1cccc(NC(=O)CCNS(=O)(=O)c2cccc3nsnc23)c1 | 44* | -8 | x | 0 | -7 | -3
CN(C)c1ccnc(Oc2ccc(Cl)cc2)c1C#N | 0 | 5 | 28 | 14 | 49 | 0
COc1ccc(OCc2cc(C(=O)NCC(C)Oc3cccnc3)no2)c(Cl)c1 (stereo not drawn) | 0 | 1 | 70* | 5 | 23 | 0
CC(C)CN1CCC(=O)N([C@H](CN=[N+]=[N-])Cc2ccccc2)CC1 | 0 | -1 | x | -2 | 2 | 1
CC(=O)c1c(C)[nH]c(C(=O)COC(=O)C2CC2)c1C | 0 | 0 | 5 | 2 | 14 | 1
c1nc2nc3c(c(N4CCCC4)n2n1)CCCC3 | x | x | x | x | x | -6
O=C(Cc1ccccc1)N/N=C/C=C/c1ccccc1[N+](=O)[O-] | 0 | 6 | x | 35* | x | -1
O=C(Nc1ccc(Cl)cn1)Nc1ccc(Cl)cn1 | 1 | -2 | x | 22 | 25 | -1
O=C(Nc1cc2c(cc1Cl)OCCCO2)c1ccc(F)cc1 | x | x | x | 51* | 76 | 7
O=C1c2ccccc2NC(c2cccc(Cl)c2)N1N=C1CCCCCC1 (stereo not drawn) | x | x | 55* | u | 92* | 2
Cc1ccccc1Cn1cc(CN2[C@H](C)COc3cc(Br)ccc3S2(=O)=O)nn1 | x | x | x | x | x | 0
Cc1ccccc1OCC(=O)Nc1ccc2c(c1)OCCO2 | 0 | -2 | x | 38* | 125* | 2
SMILES | FGF22 binding | MLL AF4-AF9 inh | esBAF inh | Wnt bcat act | MITF TRPM1 HTS | SMARCA2 activ
O=C(N[C@@H]1CC[C@@H](CCNS(=O)(=O)c2ccc(Cl)cc2)O[C@H]1CO)c1cccc(F)c1 | 0 | -2 | 6 | x | x | x
O=C(Nc1ccc2c(c1)C(=O)OC2)c1ccc(Cl)cc1Cl | 0 | u | 53* | 11 | 75 | 0
COCOc1ccc(-c2cc(=O)c3c(O)cc(OCOC)cc3o2)cc1 | 0 | 1 | 88* | 15 | x | 8
COc1ccc(Oc2ncnc3sccc23)cc1 | 0 | 0 | 45* | 9 | 88* | 3
Cc1ccc(-c2cc(C(=O)NCc3cccs3)no2)cc1 | x | x | u | x | 75 | -1
CO[C@@H]1CN(C)C(=O)c2ccc(NC(=O)c3cccc(F)c3)cc2OC[C@H](C)NC[C@H]1C | 0 | -4 | 5 | x | x | x
Nc1c(Cl)ncnc1NCCO | 0 | -1 | 1 | -2 | -4 | 2
Cc1cccc(NC(=O)c2ccc(S(=O)(=O)N(C)C)cc2)n1 | x | x | 49* | x | 11 | 3
C[C@@H]1CN([C@H](C)CO)C(=O)Cc2cc(NS(=O)(=O)c3cn(C)cn3)ccc2O[C@@H]1CN(C)C | 0 | 0 | -8 | x | x | x
Cn1cnc(CCNC(=O)C[C@@H]2CC[C@@H]3[C@H](COC[C@H](O)CN3C(=O)C3CCCC3)O2)c1 | 0 | -1 | -4 | x | x | x
C[C@H](CO)N1C[C@H](C)[C@H](CN(C)Cc2ccc(C(F)(F)F)cc2)Oc2ccc(NC(=O)Nc3ccccc3)cc2C1=O | 0 | 0 | 4 | x | x | x
CCC(=O)N(CC)c1nc(-c2ccc(OC)cc2)cs1 | x | x | 72* | 26 | 72 | 0
Cc1noc(C)c1NC(=O)N(C)C[C@@H]1Oc2ccc(NC(=O)NC3CCCCC3)cc2CC(=O)N([C@@H](C)CO)C[C@H]1C | 0 | -1 | 0 | x | x | x
CC(=O)Oc1ccc2cc(-c3nc4ccccc4n3C)c(=O)oc2c1 | x | x | 39 | x | 26 | 2
CCN(CC(=O)Nc1c(F)cccc1F)C(=O)CN1C(=O)c2ccccc2C1=O | 0 | 4 | 8 | 1 | 2 | -4
Cc1oc(-c2cccc(C(F)(F)F)c2)nc1CN1CCN(c2ccccn2)CC1 | 43* | 2 | -6 | x | -4 | 4
CN1C(=O)c2cc(NC(=O)C3CCCC3)ccc2OC[C@H]2O[C@@H](CC(=O)NCC3CC3)CC[C@@H]21 | 0 | -1 | 0 | x | x | x
CCOC(=O)c1cccc(NC(=O)c2cnc3ccccc3n2)c1 | x | x | 53* | -4 | 28 | 5
COc1ccc(C(=O)OCC(=O)c2c[nH]c3ccccc23)c(OC)c1 | 0 | -6 | 75* | 36* | 69 | 3
COc1cc(NC(C)=O)ccc1NC(=O)c1cc2ccccc2o1 | 0 | 0 | 55* | 3 | 39 | 2
O=C1OCC/C1=C1/NCCNC1=O | 44* | 2 | 0 | 2 | x | -3
Cc1cc(N)n2ncc(-c3ccc(F)cc3)c2n1 | x | x | 58* | x | 73 | 0
